# Screening results deposited in PubChem by several laboratories.
# A selection: hits, their analogues and other compounds. The true share with any hit is near 1.5%.
# DUSP3 inh: inhibitors of human VHR1 phosphatase (DUSP3); recombinant VHR phosphatase, pNPP absorbance; inhibition, % at 13.3 µM; hit rate 0.52% among 290,000; AID 1654; in the data active means inhibition above about 50%
# Target sequence (P51452 whole entry, looked up): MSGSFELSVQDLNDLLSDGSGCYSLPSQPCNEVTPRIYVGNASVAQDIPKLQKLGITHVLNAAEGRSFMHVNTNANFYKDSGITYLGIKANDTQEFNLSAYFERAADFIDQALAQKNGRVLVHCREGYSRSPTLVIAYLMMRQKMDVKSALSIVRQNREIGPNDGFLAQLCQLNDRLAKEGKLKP
# SARS 3CLpro inh: SARS-CoV 3CLpro protease inhibition | recombinant SARS-CoV 3CLpro, quenched FRET peptide cleavage | inhibition, % at 6 µM | hit rate 0.14% among 290,000 | AID 1706; in the data active means inhibition above about 12%
# CCHF vOTU inh-1: CCHFV vOTU protease inhibition | inhibition, % at 11.5 µM | Pep-AMC fluorescence | hit rate 0.55% among 370,000; further: 0% = vehicle wells with enzyme and 100% = no enzyme wells
# RecA intein inh: inhibitors of M. tuberculosis RecA intein splicing. P9WHJ3. cell-free RecA intein splicing, fluorescence. inhibition, % (test concentration not listed). hit rate 0.75% among 290,000. AID 2221; in the data active means inhibition above about 30%;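 further: 0% = vehicle wells and 100% = reference inhibitor control wells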
# CCHF vOTU inh-2: CCHFV vOTU protease inhibition, confirmation | shares compounds with CCHF vOTU inh-1 | Recombinant CCHFV vOTU, Pep-AMC fluorescence | inhibition, % at 11.5 µM | hit rate 17% among 1,900
# An asterisk follows results filed as active; x = not tested or not shown; ! = a repeat was not active. Unless noted, no stated cut-off is given here; in the data, active means inhibition above about 30%; inactive means the rest.
SMILES,DUSP3 inh,SARS 3CLpro inh,CCHF vOTU inh-1,RecA intein inh,CCHF vOTU inh-2
CCCCNC(=O)N1CCCC1C(=O)Nc1cccc(OC)c1 (stereo not given),x,x,-5.4,x,x
O=C(Cc1ccc(NC(=O)C2CCCN(C(=O)c3ccccc3)C2)cc1)Nc1cccc(C(=O)N2CCCCC2)c1 (stereo not given),x,x,32.3*,x,-20.8
COc1c2c(c(OC)c3c1c(=O)c1ccccc1n3C)OCO2,x,x,54.2*,x,-19.8
COc1ccccc1C=NN=C(NN=Cc1ccccc1OC)NN=Cc1ccccc1OC,x,x,69.0*,x,2.0
CC(=O)[C@H]1[C@@H]2C(=O)N(c3cccc(Cl)c3)C(=O)[C@@H]2[C@H]2c3ccccc3C=CN21,-4.3,-12.2,93.5*,-12.0,82.0*
CCOC(=O)c1c(S(=O)(=O)N2CCN(Cc3ccccc3)CC2)c(C)n(C)c1C,18.4,6.6,-7.3,0.4,x
Cn1cccc1C(=O)Nc1ccc(Cl)c(S(=O)(=O)N2CCCCC2)c1,x,x,19.2,x,x
O=C(Nc1ccccc1C(=O)O)c1cccc(NC(=O)c2ccc(Br)o2)c1,5.4,5.9,30.4*,0.8,2.3
CCCCCCCCN1C(=O)[C@@H](CC(=O)NCCC(C)C)C[C@@]2(C(=O)OC)C1=C[C@H](C(C)C)O[C@@H]2C1CC1,x,x,34.5*,x,16.5
COC(=O)C1=C(C)N(CCc2cc(OC)c(OC)c(OC)c2)C(=O)N[C@H]1c1ccccc1,x,x,13.5,-1.8,x
O=C(O)CSc1cc(NS(=O)(=O)c2cccc([N+](=O)[O-])c2)c2ccccc2c1O,69.3,2.6,108.4*,95.2*,98.6*
COc1ccc(CNC(=O)c2ccc(N3CCOCC3)c([N+](=O)[O-])c2)cc1,22.5,1.1,-6.1,-1.0,x
O=C(CSc1nnnn1C1CC1)N1CCN(c2ccccc2F)CC1,x,x,33.0*,x,-2.0
CC(C)NC(=O)C1(C)CCN1C(=O)c1ccccc1 (stereo not given),x,x,-3.4,x,x
COc1cc(CCc2ccccc2)c(C(=O)O)c(O)c1C/C=C(/C)CCC=C(C)C,x,x,35.7*,x,46.7*
C=CCNc1nc(Cl)ncc1F,17.0,-4.4,-2.0,-10.8,x
O=C(N/N=C/c1ccc([N+](=O)[O-])o1)C1CC1,5.3,-2.9,32.4*,-7.4,-11.8
CCOC(=O)N1CCC(N(CCN(C)C)C(=S)Nc2cc(Cl)cc(Cl)c2)CC1,4.0,1.2,-6.3,2.8,x
CN(C)S(=O)(=O)c1ccc(NC=O)cc1,26.4,-3.0,-2.0,-2.1,x
CCCCN1C(=S)NC[C@@H]1c1ccccc1,-4.1,3.9,33.3*,0.2,3.7
CCCCCC(C)NC(=O)CN1C(=O)NC(C)(c2ccc3ccccc3c2)C1=O (stereo not given),-11.3,4.1,32.4*,0.2,3.8
COC(=O)[C@@]12C[C@@H](CC(=O)NCC3CCCCC3)C(=O)N(Cc3ccccc3)C1=CCC(C)(C)C2,x,x,4.2,x,x
CCC(C)NC(=O)CN1C(=O)COc2ccc(S(=O)(=O)N3CCOCC3)cc21 (stereo not given),-9.1,3.8,-2.6,4.3,x
O=C(COC(=O)c1ccccc1Nc1ccccc1)c1ccccc1,29.7,0.4,12.1,11.9,x
COCCNC(=S)N1C[C@H]2CON(C)[C@H]2C[C@H]1c1ccccc1Br,x,x,32.6*,x,-20.8
SMILES,DUSP3 inh,SARS 3CLpro inh,CCHF vOTU inh-1,RecA intein inh,CCHF vOTU inh-2
CCCCCCCCN1C(=O)[C@@H](CC(=O)NCc2ccc(C)o2)C[C@@]2(C(=O)OC)C1=C[C@H](C1CCCC1)O[C@@H]2C,x,x,30.1*,x,2.6
Oc1ccc(NCc2cccc(OCc3ccccc3)c2)cc1,17.4,1.8,72.8*,16.6,-15.2
COc1ccc(NC(=O)Cn2nc(C(F)(F)F)c3c2CCCC3)c(OC)c1,-9.5,-0.3,30.5*,2.0,-20.6
C/C(=C\C(=O)c1ccccc1)Nc1ccc(O)cc1,-5.8,7.3,76.1*,-5.3,-3.0
CC(CCc1ccccc1)NC(=O)c1ccc(NC(=O)c2ccccc2)cc1 (stereo not given),4.6,-0.5,32.1*,1.5,-7.7
Oc1ccc(NCc2cccs2)cc1,-3.5,-0.4,87.8*,-5.7,-4.8
CCOC(=O)c1ccc(N2CCN(C(=O)c3ccccc3)CC2)c(NC(=O)c2ccco2)c1,17.0,-6.1,6.2,4.1,x
CC1CCCC(NC(=O)COC(=O)COc2cccc(F)c2)C1C (stereo not given),x,x,41.5*,x,-15.8
COc1ccc(C(O)c2nc(-c3ccoc3)cs2)cc1 (stereo not given),x,x,29.7*,x,-20.4
CC(=O)Nc1ccc(-c2noc(-c3csc([C@@H]4C[C@H](O)[C@@H](CO)O4)n3)n2)cc1,x,x,-0.1,x,x
CCCCCCCCN1C(=O)[C@@H](CC(=O)NCc2cccs2)C[C@@]2(C(=O)OC)C1=C[C@H](C(C)C)O[C@@H]2C1CC1,x,x,38.9*,x,19.5
Cc1cc(Cl)c(C)c(S(=O)(=O)Oc2ccccc2NC(=O)CCC(=O)O)c1Cl,x,x,33.2*,x,-5.8
O=c1[nH]c(C2CCCN(S(=O)(=O)Cc3ccccc3)C2)nc2c1nnn2Cc1cccc(Cl)c1 (stereo not given),24.1,1.4,29.9*,-1.2,-4.9
CCCn1c(SCC(=O)Nc2ccc(Cl)cn2)nnc1C1CC1,29.0,2.3,34.3*,0.6,3.1
CC12CC(c3ccccc3O1)C(C(=O)OCc1ccccc1)C(=O)N2 (stereo not given),-9.4,0.2,38.2*,-0.3,-2.7
Cc1cccc(NC(=O)c2ccc(COc3cccc4ccccc34)o2)n1,-11.7,4.1,-7.7,3.4,x
CCOc1c(OC(C)=O)ccc(/C=C/c2ccc3cccc(OC(C)=O)c3n2)c1[N+](=O)[O-],20.2,2.1,x,7.8,x
CCNc1nc(NC(C)C)nc(Oc2ccc(=O)n(C)n2)n1,17.4,1.8,-2.4,0.4,x
Cc1cc(=O)n2c3c(c4c(cc13)c(CN(C)C)cc(=O)n4C)OC2,x,x,90.1*,x,51.0*
Cc1[nH]c2ccccc2c1/C=N/NC(N)=S,1.4,-13.7,9.5,-1.0,x
CCc1ccc([C@@H]2CC=C(C(=O)O)[C@H](c3ccc(C(C)(C)C)cc3)N2S(=O)(=O)c2ccc(C)cc2)cc1,x,x,46.0*,x,-0.3
Cc1ccc(S(=O)(=O)Nc2ccc(Nc3nccn4c(-c5cccc(OC(F)(F)F)c5)cnc34)cc2)cc1,x,x,29.9*,x,-4.8
COC(=O)[C@H](CCSC)NC(=O)Cn1cnc2c(SC)nc(N)nc21,x,x,-6.5,x,x
CCCCOc1cc(NCc2ccccc2)c2ncn(C(C)C)c2c1,x,x,37.0*,x,10.3
Cc1ccsc1C(=O)N1CCCC1(C)C(=O)NCC(C)C (stereo not given),x,x,12.3,x,x
COc1ccc(N2CCN(C(CNC(=O)C(=O)NCc3cccs3)c3ccco3)CC2)cc1 (stereo not given),14.5,4.4,12.0,-1.8,x
CCc1noc(C)c1C(=O)N(C)CC(=O)Nc1ccc(Cl)c(Cl)c1,x,x,-8.2,-1.2,x
CCOC(=O)/C(C#N)=C1/C=CN(Cc2ccccc2)C=N1,25.3,2.7,30.4*,-1.7,-1.4
